Screens from PubChem.
Sampled rows, rich in hits. Any-hit rate of the full collection: about 4.7%.
D3 ag = activates the human D3 dopamine receptor | max activation, % | actives 0.58% (n = 410,000) | D3R DiscoveRx beta-arrestin cells, luminescence, 90 min; in the data active = max activation above about 30%
Target sequence (P35462 whole entry, looked up): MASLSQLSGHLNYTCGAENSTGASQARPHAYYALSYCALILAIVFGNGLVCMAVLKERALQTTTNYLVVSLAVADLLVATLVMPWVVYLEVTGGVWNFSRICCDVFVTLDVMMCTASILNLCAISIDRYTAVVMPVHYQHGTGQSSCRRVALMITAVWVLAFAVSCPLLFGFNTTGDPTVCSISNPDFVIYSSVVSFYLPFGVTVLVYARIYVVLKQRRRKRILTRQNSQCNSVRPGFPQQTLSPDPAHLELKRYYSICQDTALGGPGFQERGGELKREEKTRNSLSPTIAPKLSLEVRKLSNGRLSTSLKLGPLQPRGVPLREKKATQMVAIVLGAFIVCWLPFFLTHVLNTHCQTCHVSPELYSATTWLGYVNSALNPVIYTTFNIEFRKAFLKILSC
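Agonist mode: compounds and dopamine controls were applied to plated cells for 90 min at 37 degrees C after an overnight attachment at 1500 cells/well. Luminescent read-out followed 30 - 60 minutes at room temperature with DiscoveRx detection reagent.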
TGFb SMAD3 inh = blocks TGF-b signaling | HepG2 CAGA-GFP TGF-b/SMAD3 reporter, GFP fluorescence, 18 h; TGF-beta stimulated, 500 pg/mL final | Potency, µM (top dose mostly 46.1 µM), actives largely listed as inhibitors | actives 1.2% (n = 410,000) | AID 588855; also: nearly all actives have a fitted effect of over 65% in size
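Inhibition was scored as loss of TGF-beta-induced (500 pg/mL final, 18 hours, 37 degrees C) GFP in HEPG2 cells carrying a CAGA-GFP reporter, in DMEM with 1% FBS. Well GFP was summed per cell; Activity was normalised to unstimulated and stimulated DMSO wells, then concentration-response fitting.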
S2 tox = cell viability loss in ATXN counter-screen; actives 0.49% (n = 400,000); S2 cells (HEK-293 line with an ATXN2-luciferase reporter) viability, CellTiter-Fluor protease fluorescence, 24 h; Potency, µM (doses to about 56.7 µM), actives largely listed as cytotoxic; also: nearly all actives have a fitted effect of over 40% in size
ATXN2 expr inh = reduces ATXN2 reporter expression in HEK-293 cells. HEK-293 ATXN2-luciferase reporter, luminescence, 24 h. Potency, µM (highest dose often 57 µM), hits mostly inhibitors. actives 0.72% (n = 360,000). AID 1745845; also: nearly all actives have a fitted effect of over 55% in size
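ATXN2-luciferase reporter cells (luciferase flanked by upstream and downstream ATXN2 gene portions) were treated 24 h at 37 °C with compounds at up to 57 uM. SteadyGlo luminescence gave expression; GF-AFC fluorescence gave viability.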
HepG2 viability = counter-screen for TGF-b inhibitors: cytotoxicity in HepG2 cells; actives 0.76% (n = 410,000); Potency, µM (titrated, usually from 46.1 µM), usual class: cytotoxic; AID 588856; HepG2 CAGA-GFP viability, ATP luminescence, 18 h
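CellTiter-Glo luminescence gave cytotoxicity after 18 hours at 37 degrees C. The cells were HepG2 CAGA-GFP in 1% FBS DMEM, stimulated with 500 pg/mL TGF-beta after compound addition. %Activity was normalised to no-cell wells (complete cell-killing) and DMSO (no toxicity), and curves were fitted and classified.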
DRD3 antagonist = antagonists of human D3 dopamine receptor. P35462. D3R cells, DiscoveRx beta-arrestin luminescence, antagonist mode; hits give low values. max response, negative = inhibition, %. actives 2.5% (n = 360,000). AID 652054; in the data active = max response below about -50%; inconclusive = no clear call, values can overlap the other calls
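Cells plated overnight at 1500 cells/well, then exposed to library compounds with dopamine controls for 90 minutes at 37 degrees C. DiscoveRx reagent added for 30–60 minutes at room temperature; luminescence read, quantitative HTS format.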
Of the large screens only hits and unclear results are named; the others gave an inactive call. Unless noted, calls follow the shape of the dose curve; as a rule, active = well fitted curve in the direction sought with a large enough effect; inconclusive = small, poorly fitted or top-dose-only effect, or another doubt; inactive = no such curve, though single readings can be large; an effect the other way counts as inactive or inconclusive.

O=C(NNC(=O)C1COc2ccccc2O1)c1ccccc1O (stereo unspecified)	D3 ag 32.4
CCOC(=O)N1CCN(Cc2ccccc2Cl)CC1	none
O=C(OCC#CCSc1nnc(-c2cccc3ccccc23)o1)c1cc2ccccc2s1	none (no result: D3 ag, TGFb SMAD3 inh, S2 tox, HepG2 viability, DRD3 antagonist)
Oc1ccc(N=Nc2cccc(Cl)c2)cc1C=Nc1ccc(N2CCOCC2)cc1	DRD3 antagonist -76
COc1ccc(OC)c(-c2nc(C(=O)NC3CCN(Cc4ccccc4)CC3)cc3c2[nH]c2ccccc23)c1	DRD3 antagonist -125
COc1ccc(Cc2c(-c3ccco3)nc3ccc(Cl)cn23)c(C)c1	TGFb SMAD3 inh 22µM, DRD3 antagonist inconclusive
CC1CCN(CCOCCOc2ccc(Cl)cc2Br)CC1	DRD3 antagonist -88
Cc1ccc(S(=O)(=O)N2CCN(c3ccccc3)CC2)cc1C(N)=O	D3 ag 34
Cc1[nH]c2ccccc2c1C1(O)C(=O)N(Cc2ccccc2)c2ccc(Br)cc21 (stereo unspecified)	TGFb SMAD3 inh inconclusive, ATXN2 expr inh inconclusive (no result: DRD3 antagonist)
CCC1CCCCN1CCCNC(=O)c1ccc2c(c1)N(Cc1ccc(Cl)cc1)C(=O)c1ccccc1S2(=O)=O (stereo unspecified)	TGFb SMAD3 inh inconclusive, ATXN2 expr inh 28µM, HepG2 viability 11µM (no result: DRD3 antagonist)
Cc1ccc(-c2nc(N=Nc3ccc(O)cc3)n[nH]2)cc1	TGFb SMAD3 inh inconclusive, S2 tox inconclusive
COC(=O)c1ccccc1NC(=S)NC(NC(=O)c1ccccc1[N+](=O)[O-])C(Cl)(Cl)Cl (stereo unspecified)	DRD3 antagonist -51
O=C(CSc1nc2c([nH]c3ccccc32)c(=O)n1-c1ccccc1)c1ccc(Cl)cc1	none (no result: S2 tox, ATXN2 expr inh, DRD3 antagonist)
O=C(N/N=C/c1ccc(O)cc1)c1[nH]c2ccc(Br)cc2c1-c1ccccc1	TGFb SMAD3 inh 11µM
C/C(=N\NC(=O)c1c(Cl)cnn1C)c1ccc(NC(=O)c2ccncc2)cc1	HepG2 viability 10µM
Brc1ccccc1OCCCCN1CCCCC1	DRD3 antagonist -97
O=c1[nH]c(C(F)(F)F)nc2ccccc12	DRD3 antagonist -60
CC[N+]1(C)CCC(O)(/C=C/c2ccccc2)C(C(=O)/C=C/c2ccccc2)C1 (stereo unspecified)	TGFb SMAD3 inh 4µM, ATXN2 expr inh inconclusive, HepG2 viability 11µM (no result: S2 tox)
Cc1ccc(S(=O)(=O)CC(O)COc2ccc(F)cc2Cl)c(C)c1 (stereo unspecified)	none
COc1ccc(Cn2nnnc2CN2CCC(c3nc4ccccc4s3)CC2)cc1	none
NC(CSS(=O)(=O)O)=NCCC12CC3CC(CC(O)(C3)C1)C2	none
Cc1ccc(C)c(OCCCNC2CCCC2)c1C	DRD3 antagonist -73
Clc1ccc(OCCOCCN2CCCCC2)c(Br)c1	none (no result: S2 tox, ATXN2 expr inh)
COc1cc(=O)n2c(c1C(=O)NC(C)c1ccco1)CCN(C(=O)c1ccc(F)cc1Cl)CC2 (stereo unspecified)	none (no result: D3 ag, TGFb SMAD3 inh, ATXN2 expr inh, HepG2 viability, DRD3 antagonist)
Cc1nc2ccccc2c2oc(C(=O)NCCCN3CCCC(C)C3)cc12 (stereo unspecified)	S2 tox inconclusive, DRD3 antagonist -77.2
CCN1CCN(C(=O)c2ccc(CSc3ccc(C)cc3)cc2)CC1	DRD3 antagonist -53
Cc1ccc(-n2ncc(C(=O)Nc3ccc4c(c3)OCO4)c2C2CCN(C(=O)OC(C)(C)C)CC2)c(C)c1	TGFb SMAD3 inh inconclusive, S2 tox inconclusive (no result: DRD3 antagonist)
Cc1c(C(=O)NCCCN2CCCC2=O)cnn1-c1ncc2c(n1)-c1ccccc1CC2	none (no result: D3 ag, TGFb SMAD3 inh, ATXN2 expr inh, HepG2 viability, DRD3 antagonist)
COc1ccc(C(=O)/C=C/C(=O)N(CC(=O)NC2CCCCC2)CC2CCCO2)c(O)c1 (stereo unspecified)	TGFb SMAD3 inh inconclusive, S2 tox 3.98µM, ATXN2 expr inh 3.77µM, HepG2 viability 12.6µM, DRD3 antagonist inconclusive
O=[N+]([O-])c1cccc(SSc2cccc([N+](=O)[O-])c2)c1	TGFb SMAD3 inh inconclusive, S2 tox inconclusive, DRD3 antagonist -69
COc1ccc(/C=C2\SC(N)=NC2=O)cc1	none
COc1ccc2sc(-c3ccc(SC)cc3)c(C#CCO)c2c1	D3 ag 62, TGFb SMAD3 inh inconclusive
CC[N+]1(CC(=O)c2ccc(Br)cc2)CCCCC1	none (no result: D3 ag, S2 tox, ATXN2 expr inh, DRD3 antagonist)
Cc1csc(=N)n1CC(=O)N1CCc2ccccc21	DRD3 antagonist -85.7
CCN(C(=O)Cn1nc(Cc2ccncc2)c2ccccc2c1=O)c1cccc(C(F)(F)F)c1	TGFb SMAD3 inh inconclusive (no result: S2 tox, ATXN2 expr inh, DRD3 antagonist)
CCc1ccc(N2C(=O)C(Cl)=C(Nc3ccc(C(=O)N4CCCC4)cc3)C2=O)cc1	DRD3 antagonist -57.1
CCN(Cc1ccncc1)Cc1ccc2c(c1)CN(C(=O)c1ccccc1)CCO2	none (no result: D3 ag, TGFb SMAD3 inh, ATXN2 expr inh, HepG2 viability, DRD3 antagonist)
NC(=O)C1CCN(C(=O)c2ccc3c(c2)N(Cc2cccc(Cl)c2)C(=O)c2ccccc2S3(=O)=O)CC1	none (no result: S2 tox, ATXN2 expr inh, DRD3 antagonist)
CCCCn1nc2cc(C(=O)NCCc3cccs3)ccc2c1OCC	none
CC1CCCN(CCCOc2ccc([N+](=O)[O-])cc2)C1 (stereo unspecified)	none
CCC(C)NCCOCCOc1ccc(C)cc1Br (stereo unspecified)	DRD3 antagonist -70
O=C(CNC(=O)c1ccccc1Br)N/N=C\c1cc([N+](=O)[O-])cc(Br)c1O	DRD3 antagonist -76
CC1CN(CCOc2ccccc2C(C)C)CC(C)O1 (stereo unspecified)	DRD3 antagonist -69
O=C(CNC(=O)c1ccc(F)cc1)N/N=C/c1cc(Br)ccc1OC(=O)/C=C/c1ccco1	TGFb SMAD3 inh inconclusive, S2 tox inconclusive, ATXN2 expr inh 8.9µM
CC(=O)c1ccc(NC(=O)c2cn(-c3ccccc3)nc2-c2ccncc2)cc1	S2 tox inconclusive
COc1cc(/C=C2\C=Cc3ccccc32)cc(OC)c1OC	none (no result: D3 ag, S2 tox, ATXN2 expr inh, DRD3 antagonist)
N#CC(C#N)=NNc1ccc2cn[nH]c2c1	TGFb SMAD3 inh inconclusive, S2 tox 16µM, ATXN2 expr inh inconclusive
O=C1CCCc2cc(S(=O)(=O)N3CCCC(C(=O)NCc4ccccc4Cl)C3)ccc2N1 (stereo unspecified)	S2 tox inconclusive (no result: DRD3 antagonist)
O=C(N/C(=C/C=C/c1ccccc1)C(=O)N1CCCCC1)c1ccc([N+](=O)[O-])cc1	TGFb SMAD3 inh inconclusive, S2 tox 1.5µM
Cc1ccc(-n2cc(CNCCCn3cccn3)c(-c3cccc(C)c3)n2)cc1	TGFb SMAD3 inh inconclusive, ATXN2 expr inh 31.6µM, DRD3 antagonist -73.4 (no result: S2 tox)
Nc1ccc2c(c1)C(=O)N(c1ccc3ccccc3c1)C2=O	none (no result: D3 ag, S2 tox, ATXN2 expr inh, DRD3 antagonist)
